Experimental data taken from PubChem BioAssay (NCI).
“And” between values parts separate entries of the source, which are not always exact repeats. Equal values may be shown once. This is part of a sample that, as a whole, favours compounds with a hit. Of some 79,000 tested, about 15% had one in any assay. A structure can be active in one record and inactive in another. The source made the active and inactive calls. Cut-off read from the data, not from the text of the source: active = growth inhibition above about 70%; inactive = the rest.

What was measured:
[1] = NCI Yeast Anticancer Drug Screen. Data for the rad52 strain (AID 147);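 note: 0% = growth of vehicle-treated control cultures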; details: S. cerevisiae rad52 mutant growth inhibition, stronger effect = higher value
How it was run: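 Genetically altered yeast (DNA damage repair defect) treated with compound; inhibition calculated relative to vehicle.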

[2] = NCI Yeast Anticancer Drug Screen. Data for the wt1 strain (AID 149);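 note: 0% = growth of vehicle-treated wt1 cultures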; details: S. cerevisiae wt1 strain (SPY 50644) growth inhibition, stronger effect = higher value
How it was run: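 Measured: growth of wt1 yeast under compound versus vehicle treatment, reported as inhibition.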

[3] = NCI Yeast Anticancer Drug Screen. Data for the rad50EPP+ strain (AID 151);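 note: 0% = growth of vehicle-treated control cultures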; details: S. cerevisiae rad50 mutant strain, stronger effect = higher value
How it was run: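 Strain rad50EPP+; compound exposure; % growth inhibition vs vehicle.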

[4] = NCI Yeast Anticancer Drug Screen. Data for the rad50 strain (AID 155);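 note: 0% = growth of vehicle-only cultures of the same strain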; details: S. cerevisiae rad50 strain growth inhibition, stronger effect = higher value
How it was run: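 Growth of the mutant yeast was measured after compound exposure and referenced to vehicle-treated cultures.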

[5] = NCI Yeast Anticancer Drug Screen. Data for the mec2-1 strain (AID 157); details: S. cerevisiae mec2-1 strain, stronger effect = higher value
How it was run: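 Cells of the genetically defined mec2-1 yeast strain are incubated with test compound. Inhibition of growth is calculated against vehicle-treated controls.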

[6] = NCI Yeast Anticancer Drug Screen. Data for the rad14 strain (AID 159);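 note: 0% = growth of vehicle-treated control cultures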; details: S. cerevisiae rad14 strain growth inhibition, stronger effect = higher value
How it was run: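 Here, inhibition of yeast growth was measured after compound exposure, using a strain with a genetic defect in DNA damage repair and vehicle-treated cultures as the reference.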

[7] = NCI Yeast Anticancer Drug Screen. Data for the sgs1 mgt1 strain (AID 161);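 note: 0% = growth of cultures given vehicle only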; details: S. cerevisiae sgs1 mgt1 strain, stronger effect = higher value
How it was run: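 Read-out: growth inhibition vs vehicle controls. Cells: mutant yeast strain deficient in DNA damage repair.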

[8] = NCI Yeast Anticancer Drug Screen. Data for the CLN2oe strain (AID 163);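 note: 0% = growth of vehicle-only control cultures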; details: S. cerevisiae CLN2oe strain, stronger effect = higher value
How it was run: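 Strain altered in cell-cycle control, incubated with compound; growth compared to solvent-treated controls.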

[9] = NCI Yeast Anticancer Drug Screen. Data for the cln2 rad14 strain (AID 165);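 note: 0% = growth equal to vehicle treated cultures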; details: S. cerevisiae cln2 rad14 strain, stronger effect = higher value
How it was run: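 The screen exposed genetically defined yeast (cln2 rad14) to test compounds and scored growth inhibition relative to vehicle-treated controls.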

[10] = NCI Yeast Anticancer Drug Screen. Data for the bub3 strain (AID 167); details: S. cerevisiae bub3 mutant strain, stronger effect = higher value
How it was run: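 Whole-cell yeast assay. The mutant strain was incubated with compounds, and growth inhibition was determined by comparison with vehicle-treated cells.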

[11] = NCI Yeast Anticancer Drug Screen. Data for the wt2 strain (AID 169);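 note: 0% = growth of vehicle-treated yeast cultures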; details: S. cerevisiae wt2 strain growth inhibition, stronger effect = higher value
How it was run: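 Steps: yeast strain treated with compound; growth recorded; inhibition calculated relative to cultures given vehicle alone.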

[12] = NCI Yeast Anticancer Drug Screen. Data for the mlh1 strain (AID 171);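 note: 0% = growth of vehicle-treated control cultures of the same strain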; details: S. cerevisiae mlh1 strain growth inhibition, stronger effect = higher value
How it was run: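 Yeast screen: mutant strain plus compound, growth scored against vehicle control wells.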

[13] = NCI Yeast Anticancer Drug Screen. Data for the sgs1 strain (AID 173);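 note: 0% = growth of vehicle-only control cultures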; details: S. cerevisiae sgs1 mutant, stronger effect = higher value
How it was run: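 Inhibition of yeast growth served as the measure. The mutant strain was treated with each compound, and growth was normalised to cultures receiving vehicle alone.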

[14] = NCI Yeast Anticancer Drug Screen. Data for the mlh1 rad18 strain (AID 175); details: S. cerevisiae mlh1 rad18 strain growth inhibition, stronger effect = higher value
How it was run: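 Compound-treated yeast growth, normalised to vehicle controls. Strain bears defined DNA repair mutations.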

[15] = NCI Yeast Anticancer Drug Screen. Data for the mgt1 strain (AID 153); details: S. cerevisiae mgt1 mutant growth inhibition, stronger effect = higher value
How it was run: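 Read-out: yeast growth inhibition vs vehicle control. Strain mgt1, drawn from a panel altered in DNA damage repair or cell cycle control.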

[16] = NCI Yeast Anticancer Drug Screen. Data for the rad18 strain (AID 177); details: S. cerevisiae rad18 mutant growth inhibition, stronger effect = higher value
How it was run: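 Inhibition values reflect reduced yeast growth compared with vehicle-treated controls, using a strain engineered with a DNA damage repair defect.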

[17] = at 5.0 µM (retest, dose inferred, filed as 0.5)
[18] = at 50.0 µM (retest, dose inferred, filed as 5.0)

Measured: growth inhibition

S=c1sc2c(s1)SCCS2
inactive: [1]; at 1.2 µM 1% | [1]; at 3.7 µM 1% | [1]; at 11.0 µM 4% | [1]; at 33.0 µM 5% | [1]; at 100.0 µM 7% | [2]; at 1.2 µM -1% | [2]; at 3.7 µM 1% | [2]; at 11.0 µM 1% | [2]; at 33.0 µM 0% | [2]; at 100.0 µM 2% | [3]; at 1.2 µM 2% | [3]; at 3.7 µM 3% | [3]; at 11.0 µM 6% | [3]; at 33.0 µM 14% | [3]; at 100.0 µM 9% | [4]; at 1.2 µM 0% | [4]; at 3.7 µM 3% | [4]; [17] 14% | [4]; at 11.0 µM -16% | [4]; at 33.0 µM 5% | [4]; [18] 49% | [4]; at 50.0 µM 13.7% and 58.8% | [4]; at 100.0 µM 6% | [5]; at 1.2 µM 2% | [5]; at 3.7 µM 2% | [5]; [17] -11% | [5]; at 11.0 µM -1% | [5]; at 33.0 µM -2% | [5]; [18] 23% | [5]; at 50.0 µM 5.65% and 50% | [5]; at 100.0 µM 0% | [6]; at 1.2 µM 1% | [6]; at 3.7 µM -4% | [6]; at 11.0 µM -2% | [6]; at 33.0 µM -1% | [6]; at 100.0 µM 5% | [7]; [17] -8% | [7]; [18] 54% | [8]; at 1.2 µM 0% | [8]; at 3.7 µM 0% | [8]; at 11.0 µM -2% | [8]; at 33.0 µM -4% | [8]; at 100.0 µM 0% | [9]; [17] -14% | [9]; [18] 32% | [9]; at 50.0 µM 7.95% and 60.4% | [10]; at 1.2 µM 1% | [10]; at 3.7 µM 2% | [10]; [17] -20% | [10]; at 11.0 µM 6% | [10]; at 33.0 µM 5% | [10]; [18] 49% | [10]; at 50.0 µM 20.4% and 64.8% | [10]; at 100.0 µM 4% | [11]; at 1.2 µM 1% | [11]; at 3.7 µM 2% | [11]; at 11.0 µM 2% | [11]; at 33.0 µM 3% | [11]; at 100.0 µM 4% | [12]; at 1.2 µM 1% | [12]; at 3.7 µM -2% | [12]; at 11.0 µM 5% | [12]; at 33.0 µM 1% | [12]; at 100.0 µM 3% | [13]; at 1.2 µM -1% | [13]; at 3.7 µM -1% | [13]; at 11.0 µM 0% | [13]; at 33.0 µM 0% | [13]; at 100.0 µM 3% | [14]; [17] 46% | [14]; [18] 59% | [14]; at 50.0 µM 20.8% and 57.5%
-2% (inactive) and 75.5% (active): [7]; at 50.0 µM

CCC(C)NC1=NCC(C)S1 (stereo unspecified)
inactive: [1]; at 1.2 µM -9% | [1]; at 3.7 µM -12% | [1]; at 11.0 µM -12% | [1]; at 33.0 µM -29% | [1]; at 100.0 µM -17% | [2]; at 1.2 µM -22% | [2]; at 3.7 µM -14% | [2]; at 11.0 µM -24% | [2]; at 33.0 µM -34% | [2]; at 100.0 µM -28% | [3]; at 1.2 µM -40% | [3]; at 3.7 µM -38% | [3]; at 11.0 µM -27% | [3]; at 33.0 µM -37% | [3]; at 100.0 µM -75% | [15]; at 1.2 µM -18% | [15]; at 3.7 µM -15% | [15]; at 11.0 µM -13% | [15]; at 33.0 µM -19% | [15]; at 100.0 µM -25% | [4]; at 1.2 µM -29% | [4]; at 3.7 µM -20% | [4]; [17] 44% | [4]; at 11.0 µM -32% | [4]; at 33.0 µM -34% | [4]; [18] 41% | [4]; at 50.0 µM 64.1% | [4]; at 100.0 µM -33% | [5]; at 1.2 µM -40% | [5]; at 3.7 µM -48% | [5]; [17] 42% | [5]; at 11.0 µM -63% | [5]; at 33.0 µM -51% | [5]; [18] 36% | [5]; at 50.0 µM 28.9% | [5]; at 100.0 µM -39% | [7]; [17] -9% | [7]; [18] 30% | [7]; at 50.0 µM 58.2% | [8]; at 1.2 µM -5% | [8]; at 3.7 µM 1% | [8]; at 11.0 µM -9% | [8]; at 33.0 µM 0% | [8]; at 100.0 µM -8% | [9]; [17] 44% | [9]; [18] 49% | [9]; at 50.0 µM 65.7% | [10]; at 1.2 µM -6% | [10]; at 3.7 µM -9% | [10]; [17] 19% | [10]; at 11.0 µM -8% | [10]; at 33.0 µM -16% | [10]; at 50.0 µM 57.7% | [10]; at 100.0 µM -17% | [12]; at 1.2 µM -27% | [12]; at 3.7 µM -27% | [12]; at 11.0 µM -22% | [12]; at 33.0 µM -36% | [12]; at 100.0 µM -42% | [13]; at 1.2 µM -26% | [13]; at 3.7 µM -21% | [13]; at 11.0 µM -16% | [13]; at 33.0 µM -38% | [13]; at 100.0 µM -29% | [14]; [17] 47% | [14]; [18] 27% | [14]; at 50.0 µM 62.6% | [16]; at 1.2 µM -12% | [16]; at 3.7 µM 0% | [16]; at 11.0 µM -6% | [16]; at 33.0 µM -26% | [16]; at 100.0 µM -32%
active: [10]; [18] 98%
